Assay results as given in PubChem BioAssay (EPA / NIEHS).
Results filed as inconclusive are left out. The source made the active and inactive calls. Rule for the calls: active = hit-call score of the fitted dose curve at least 0.9, where 1 is the maximum; inconclusive = response in the unintended direction; inactive = score below 0.9.

Each molecule was assayed on frog Estrogen Receptor (ER2), gene 100174814 (assay: ATG_frER2_XSP2: Attagene TRANS-FACTORIAL Multi-Species (XSP2) HepG2 Assay for frog Estrogen Receptor (ER2) (AID 2283828)).
Procedure: ATG_XSP2_multi-species_TRANS is a cell-based, multiplexed assay created by modifying the existing Attagene TRANS-FACTORIAL system to include a panel of nuclear receptors from some or all the following species: human (Homo sapiens), mouse (Mus musculus), frog (Xenopus laevis), zebrafish (Danio rerio), chicken (Gallus gallus), and turtle (Chrysemys picta). The ECOTOX-FACTORIAL format uses HepG2, a human liver cell line, with measurements taken at 24 hours after chemical dosing in a 24-well plate. Xsp2 included 3 nM 6-alpha-fluorotestosterone and 1.5 nM norgestrel to stimulate the androgen receptor.ATG_frER2_XSP2 is one of 29 assay components measured or calculated from the ATG_XSP2_multi-species_TRANS assay. It is designed to make measurements of mRNA induction, a form of inducible reporter, as detected with fluorescence intensity signals by Reverse transcription polymerase chain reaction (RT-PCR) and Capillary electrophoresis technology.The assay endpoint ATG_frER2_XSP2 was analyzed in the positive analysis fitting direction relative to DMSO as the negative control and baseline of activity. Using a type of inducible reporter, measures of mRNA for gain-of-signal activity can be used to understand the reporter gene at the transcription factor-level as they relate to the gene ER. Furthermore, this assay endpoint can be referred to as a primary readout, because this assay has produced multiple assay endpoints where this one serves a reporter gene function. To generalize the intended target to other relatable targets, this assay endpoint is annotated to the nuclear receptor intended target family, where the subfamily is steroidal.
Human liver HepG2 cells are transiently transfected with multiple reporter transcription units (MRTUs) in 6-well plates using FuGene 6 reagent (Roche; 3 ml FuGene/1 mg DNA). The MRTU constructs are regulated by a cis-regulating element (promoter). […] A major difference between the CIS and TRANS system is that in CIS activities of endogenous TFs are measured, whereas the TRANS assay evaluates changes in activities of exogenous, chimeric NR-Gal4 proteins. […] At the end of 24 hour incubation, total RNA was isolated using TriZol reagent (Invitrogen). The isolated RNA is then reverse-transcribed using oligo(dT) primer and Mo-MLV reverse transcriptase (Invitrogen) with DNAse I (Ambion) treatment for 30 min. The one-tenth of the produced cDNA was amplified by PCR using Taq DNA polymerase (Invitrogen) and two reporter sequence-specific primers. The PCR products were fluorescently labeled by primer extension with 6-arboxyfluorescein (6-FAM) 5'-labeled reporter sequence-specific primer (2 min at 95 C, 20 s at 68 C and 10 min at 72 C) and these products were digested with 5U of HpaI (New England Biolabs) for 2h at 37 C. The fragments were purified using Qiaquick PCR columns (Qiagen), analyzed on an ABI 3130xL genetic analyzer (Applied Biosystems) with peak positions identified by using a set of X-rhodamine (ROX)-labeled MapMarker1000 molecular weight standards (BioVentures). The raw capillary electrophoresis data was processed using Attagraph software (Attagene).

SMILES	outcome	AC50
C=CC1(C)OC(=O)N(c2cc(Cl)cc(Cl)c2)C1=O (stereo unspecified)	inactive	
CCCN(CCC)c1c([N+](=O)[O-])cc(S(N)(=O)=O)cc1[N+](=O)[O-]		22.4 µM (active)
CCCCOC(=O)c1ccccc1C(=O)OCCCC		80.3 µM (active)
CCOP(=S)(OCC)SCn1c(=O)oc2cc(Cl)ccc21	inactive	
CC(C)(C)c1ccc(CSc2cnn(C(C)(C)C)c(=O)c2Cl)cc1	inactive	
CCCCNC(=O)OCC#CI	inactive	
COP(=S)(OC)Oc1nc(Cl)c(Cl)cc1Cl	inactive	
COc1ccc(C(c2ccc(OC)cc2)C(Cl)(Cl)Cl)cc1		99.5 µM (active)
OC(c1ccc(Cl)cc1)(c1cncnc1)c1ccccc1Cl (stereo unspecified)		6.28 µM (active)
CC(C)Oc1cc(-n2nc(C(C)(C)C)oc2=O)c(Cl)cc1Cl		26.8 µM (active)
CCCC1COC(Cn2cncn2)(c2ccc(Cl)cc2Cl)O1 (stereo unspecified)		32.5 µM (active)
